The values below come from PubChem BioAssay (NCATS).

“And” between values parts separate entries of the source, which are not always exact repeats. Equal values may be shown once. Inconclusive results are not listed. Some structures have more than one record in an assay (separate samples or runs), and their calls can disagree. The source made the active and inactive calls. Unless noted, the call rests on the fitted dose curve; in most records, active means well fitted curve in the direction sought with a large enough effect; inconclusive means small, poorly fitted or top-dose-only effect, or another doubt; inactive means no such curve, though single readings can be large; an effect the other way counts as inactive or inconclusive.

A short description of test [1]: S16 Schwann cell PMP22 intronic element beta-lactamase assay (AID 624044; calls by dose curve; further: nearly all actives have a fitted effect of over 15% in size; further: potency means the concentration at half of the fitted maximal effect). An outline of the steps: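 Rat S16 Schwann cells with beta-Lac driven by a PMP22 intronic element, compound-treated 24 h at 37 °C. LiveBLAzer FRET B/G read: 460 nm normalized to potassium clavulanate vs DMSO; 535 nm FRET as viability; concentration-effect curves classified.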
Test [2] has as its target Glutaminase kidney isoform, mitochondrial (Homo sapiens) (UniProt O94925). As to the kind of experiment: qHTS for Inhibitors of Glutaminase (GLS): LOPAC Validation (AID 624146). Further: nearly all actives have a fitted effect of over 60% in size. Further: potency means the concentration at half of the fitted maximal effect. An outline of the steps: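 Coupled fluorescence readout: glutamate oxidase/HRP/Amplex Red detect glutamate formed by hKGA from L-glutamine (1 mM solution added). Buffer 45 mM KH2PO4 pH 8.2, 0.02% Tween-20; reads at t0 and 30 min RT.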
Background: Quantitative high-throughput screening tests each substance at several concentrations.

Test [3] can be described thus: qHTS of Trypanosoma Brucei Inhibitors: LOPAC Validation (AID 624147). Further: 0% is about no effect. In outline: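 Readout: single end-point luminescence (Kinase-Glo Plus, 10 min). Reaction conditions were TbPYK/substrate plus 130 uM ADP, 45 min at RT, pH 7.2 TEA buffer. No-enzyme wells served as controls, and data were normalized before concentration-response fitting.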
Test [4] concerns the target Glucagon-like peptide 1 receptor (Homo sapiens) (UniProt P43220). Briefly: qHTS of GLP-1 Receptor Agonists: LOPAC Validation (AID 624148).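 Further: 0% is about no effect; higher luminescence signal means agonism.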 An outline of the steps: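 HEK293 cells stably co-expressing GLP-1R and a cAMP-responsive luciferase reporter, plated 12 hours before compound, then incubated 4-6 hr at 37 deg C. Luminescence read 12 min after detection reagent.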

Test [5] is described as follows: qHTS of Nrf2 Activators: LOPAC Validation (AID 624149). Further: 0% is about no effect. In outline:
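Luminescence read-out of ARE-luciferase activation: AREc32_Fluc cells treated with compounds for 24 hr at 37 deg C, then lysed with Steady-Glo for 30 min at room temperature before reading.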

Test [6] can be described thus: HTS Assay for Allosteric Antagonists of the Human D2 Dopamine Receptor: Hit Validation in HTRF (AID 624455).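 Further: stable D1 dopamine receptor cell line scored for blocking the D1 response; on the % scale 0 is the no-effect control and ±100 the full control effect.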 An outline of the steps: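 First, antagonism was screened by calcium flux in a force-coupled, inducible Hek293 Trex D2 line challenged with EC80 dopamine. Hits then went into an HTRF assay in cells stably expressing D1, testing inhibition of the D1 response.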

Test [7] in a line: Cytotoxicity counterscreen for NFkB agonists and antagonists (AID 624476).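 Further: cells exposed to compound for 48 hours.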 Further: potency means the concentration at half of the fitted maximal effect.
Test [8] can be described thus: qHTS Assay for Identification of Small Molecule Agonists for NFkB Signaling Pathway. (AID 624478).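 Further: compounds tested together with TNF alpha at its EC50 of 10 pM; 0% is about no effect.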 An outline of the steps:
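ME-180 cervical carcinoma, stable NFkB-RE beta-lactamase reporter; 1000 cells/well, overnight attachment; cpd + TNF alpha 10 pM final, 5 h 37 C; LiveBLAzer 2 h RT; FRET 460/530 nm, ex 405 nm.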

The nature of test [9]: qHTS Assay for Identification of Small Molecule Antagonists for NFkB Signaling Pathway. (AID 624479; calls by dose curve;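 further: pathway stimulated with TNF alpha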; further: potency means the concentration at half of the fitted maximal effect).
Test [10] can be described thus: Cell Proliferation Assay against the TMD8 Cell Line (AID 651645).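 Further: cells exposed to compound for 48 h before reading.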 As to conditions: TMD8 DLBCL cell line proliferation/viability; at 46.1 µM (top of the series) unless noted. In outline: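 500 TMD8 cells/well, RPMI + Glutamax, no phenol red, 5% FBS; cpd added immediately; 48 h, 37C, 5% CO2; CellTiter-Glo, luminescence. Controls: DMSO = 100%, bortezomib 9.2 uM final = 0%.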

The nature of test [11]: Cell Proliferation Assay against the HBL1 Cell Line (AID 651646).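 Further: cells exposed to compound for 48 h before reading.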 As to conditions: HBL1 DLBCL cells; at 46.1 µM (top of the series) unless noted. In outline: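 HBL1 ABC DLBCL cells, 500/well in RPMI with 5% FBS, treated for 48 h at 37C. Viability read by CellTiter-Glo luminescence, normalized to DMSO as 100% and 9.2 uM bortezomib as 0%.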
The nature of test [12]: qHTS assay for small molecule disruptors of the mitochondrial membrane potential - 1 hr assay (AID 651754; calls by dose curve; further: potency means the concentration at half of the fitted maximal effect; nearly all actives have a fitted effect of over 35% in size). In outline: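 HepG2, 2,000 cells/well, overnight attachment; cpd or DMSO 1 hr, 37C/5% CO2; Mito-MPS dye 30 min, 37C; fluorescence monomer (490/535) and aggregate (540/590).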
Test [13] can be described thus: qHTS assay for small molecule disruptors of the mitochondrial membrane potential - 5 hr assay (AID 651755; calls by dose curve; further: potency means the concentration at half of the fitted maximal effect; nearly all actives have a fitted effect of over 40% in size). In outline:
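HepG2 cells (2,000/well), attached overnight, exposed to compound 5 hr at 37C, then Mito-MPS dye 30 min. Fluorescence read for monomers (490/535 nm) and aggregates (540/590 nm).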

Test [14] in a line: qHTS assay for small molecule agonists of the antioxidant response element (ARE) signaling pathway (AID 651741; active means well fitted activation curve with a large enough effect in the signal ratio; the % refers to the signal ratio; further: potency means the concentration at half of the fitted maximal effect; on activation: % of control where 0% means no effect). An outline of the steps: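 CellSensor ARE-bla HepG2 cells (2,000/well) carrying ARE-driven beta-lactamase, exposed 16 h at 37 C. LiveBLAzer B/G FRET substrate added for 2 h at room temperature; fluorescence intensity read.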
A short description of test [15]: qHTS assay for small molecule activators of the p53 signaling pathway (AID 651743; active means well fitted activation curve with a large enough effect in the signal ratio, not every such curve was filed as active; the % refers to the signal ratio; further: % of control where 0% means no effect). Conditions: HCT-116 p53RE-bla, beta-lactamase FRET ratio, 16 h; stronger effect = higher value. An outline of the steps:
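p53RE-bla HCT-116 cells carrying a beta-lactamase reporter under p53 response elements were exposed to compounds for 16 hours at 37 C. Reporter activity read as fluorescence after 2 hours at room temperature with LiveBLAzer B/G FRET substrate.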

Test [16] is described as follows: qHTS assay for small molecule activators of the nuclear factor-kappa B (NF-kB) signaling pathway (AID 651749; active means well fitted activation curve with a large enough effect in the signal ratio; the % refers to the signal ratio; further: % of control where 0% means no effect). Conditions: NF-kB-bla ME-180 cells, beta-lactamase FRET ratio, 16 h; stronger effect = higher value. An outline of the steps: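 NF-kB-bla ME-180 cells carrying a beta-lactamase reporter under an NF-kB response element, 2,000 cells/well, exposed to compound for 16 hr at 37C; FRET-based beta-lactamase fluorescence read-out of pathway activation.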

Test [17] addresses Tumor necrosis factor (Homo sapiens) (UniProt P01375). As to the kind of experiment: qHTS assay to identify small molecules that stimulate Tumor Necrosis Factor-alpha (TNF-alpha) secretion (AID 651757; active means well fitted curve in the direction sought with a large enough effect in the signal ratio; the % refers to the signal ratio; further: 0% is about no effect). In outline:
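Read-out is HTRF, a TR-FRET sandwich of cryptate- and XL665-labeled anti-TNF-alpha antibodies detecting cytokine secreted by THP-1 cells. Cells had been incubated with test compounds at 37 C for 17 hrs beforehand.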

Test [18] in a line: Cell Proliferation Assay against the TMD8 Cell Line (Caspase readout at 16 hrs) (AID 651712). Further: potency means the concentration at half of the fitted maximal effect. An outline of the steps:
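TMD8 cells in RPMI with 5% FBS were treated with compound for 16 h at 37 C, then caspase 3/7 activation was read by Caspase-Glo luminescence. Percent activity was scaled to DMSO (0%) and 9.2 uM bortezomib final (100%).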

Test [19] in a line: Cell Proliferation Assay against the TMD8 Cell Line (Caspase readout at 8 hrs) (AID 651713). Further: potency means the concentration at half of the fitted maximal effect. In outline:
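Seed log-phase TMD8 cells, add compound by pin tool, incubate 8 h at 37C under 5% CO2, equilibrate to room temperature, add Caspase-Glo, wait 15 min, read luminescence; percent activity uses DMSO and 9.2 uM bortezomib controls.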

Chain of Tumor necrosis factor (Homo sapiens) (P01375 whole entry, looked up): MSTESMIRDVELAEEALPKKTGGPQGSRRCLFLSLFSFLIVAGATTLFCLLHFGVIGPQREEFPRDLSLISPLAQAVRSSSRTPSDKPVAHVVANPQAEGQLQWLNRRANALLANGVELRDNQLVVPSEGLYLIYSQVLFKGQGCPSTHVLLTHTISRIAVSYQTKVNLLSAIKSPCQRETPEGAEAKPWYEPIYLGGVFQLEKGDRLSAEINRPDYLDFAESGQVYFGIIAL
Chain of Glucagon-like peptide 1 receptor (Homo sapiens) (P43220 whole entry, looked up): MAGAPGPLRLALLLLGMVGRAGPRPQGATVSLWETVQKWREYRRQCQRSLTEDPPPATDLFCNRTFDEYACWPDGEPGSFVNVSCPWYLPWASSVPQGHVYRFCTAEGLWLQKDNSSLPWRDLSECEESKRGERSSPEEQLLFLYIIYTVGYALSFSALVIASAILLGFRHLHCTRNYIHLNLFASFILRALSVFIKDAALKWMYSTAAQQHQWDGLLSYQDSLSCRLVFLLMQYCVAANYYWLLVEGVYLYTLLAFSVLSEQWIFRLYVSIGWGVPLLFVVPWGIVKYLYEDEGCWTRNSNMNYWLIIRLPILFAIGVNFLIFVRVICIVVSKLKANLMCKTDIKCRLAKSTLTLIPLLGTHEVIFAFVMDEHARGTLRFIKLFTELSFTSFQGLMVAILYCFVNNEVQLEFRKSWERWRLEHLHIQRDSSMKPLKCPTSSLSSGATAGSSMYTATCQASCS
Chain of Glutaminase kidney isoform, mitochondrial (Homo sapiens) (O94925 whole entry, looked up, canonical isoform): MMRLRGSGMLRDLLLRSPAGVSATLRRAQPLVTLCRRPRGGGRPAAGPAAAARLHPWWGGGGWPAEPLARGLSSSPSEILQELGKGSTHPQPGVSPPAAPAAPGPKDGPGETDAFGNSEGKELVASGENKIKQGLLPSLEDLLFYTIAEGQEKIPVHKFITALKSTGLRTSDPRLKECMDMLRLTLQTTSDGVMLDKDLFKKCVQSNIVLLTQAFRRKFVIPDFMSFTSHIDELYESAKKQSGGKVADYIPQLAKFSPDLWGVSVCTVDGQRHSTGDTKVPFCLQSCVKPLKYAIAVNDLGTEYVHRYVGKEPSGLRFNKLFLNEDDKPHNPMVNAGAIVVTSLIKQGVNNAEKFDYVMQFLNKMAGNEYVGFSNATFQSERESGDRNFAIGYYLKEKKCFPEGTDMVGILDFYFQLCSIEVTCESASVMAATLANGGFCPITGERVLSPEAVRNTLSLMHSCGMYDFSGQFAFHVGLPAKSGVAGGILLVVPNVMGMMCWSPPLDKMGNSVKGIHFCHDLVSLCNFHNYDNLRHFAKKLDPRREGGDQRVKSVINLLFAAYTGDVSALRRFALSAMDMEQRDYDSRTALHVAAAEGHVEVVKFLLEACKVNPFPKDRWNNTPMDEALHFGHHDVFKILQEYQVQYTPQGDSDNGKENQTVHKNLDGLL

In the case of `CC1=C(/C=C/C(C)=C/C=C/C(C)=C/C(=O)Nc2ccc(O)cc2)C(C)(C)CCC1`, the Potency in test [1] was 11.2 µM (active); in test [2], 12.6 µM (active); in test [7], 20.9 µM (active); in test [9], 21.1 µM (active); in [12], 15 µM (active); in test [13], 18.8 µM (active). Moreover, the compound was classed as inactive in test [3], in test [4], in test [5], in [6] and in test [8]. For the same compound, the viability (% of control) in test [10] is 7.34%. The viability, percent of control in [11] was found to be 0.102%.
For the compound `Clc1ccc(C(c2ccc(Cl)cc2)n2cc[n+](CC(OCc3ccc(Cl)cc3Cl)c3ccc(Cl)cc3Cl)c2)cc1` (centres undefined), in test [2], the Potency result is “inactive”. Moreover, the compound was called inactive in test [3], in test [4], in test [5] and in test [6].
Take `O=C1Nc2ccc(Cl)cc2C(C#CC2CC2)(C(F)(F)F)O1` (centres undefined): in test [1], the Potency result is “inactive”. For the same compound, the call in test [8] was inactive. In addition, the Potency in [9] was 30.6 µM (active).
As for `COc1cccc(-c2cc(=O)c3ccccc3o2)c1N`, the Potency result in [2] was “inactive”. For the same compound, the outcome in test [3], in test [4], in test [5] and in test [6] was inactive.
As for `CC(=O)c1ccc(S(=O)(=O)NC(=O)NC2CCCCC2)cc1`, the Potency result in test [2] and in test [14] was “inactive” in each case. The result in test [3], in [4], in test [5], in test [6] and in test [17] was inactive. Further, the activation in [15] was -2.83% (inactive) and -1.75% (inactive); in test [16] it was -0.811% (inactive) and -1.71% (inactive).
For the compound `O=C(O)c1c(Cl)c(Cl)c(Cl)c(Cl)c1-c1c2cc(I)c(=O)c(I)c-2oc2c(I)c(O)c(I)cc12`, in [1], the Potency result is “inactive”.
Same read-out and setting: as for `Clc1ccc(COC(Cn2ccnc2)c2ccc(Cl)cc2Cl)cc1` (centres undefined), the entry is “inactive”.
Turning to `CCN(CC)CCNC(=O)c1ccc(N)cc1`, in test [2], the Potency entry is “inactive”. The compound was called inactive in test [3], in [5] and in test [6].
Consider `C[N+](C)(C)CC(=O)O`, for which, in test [2], the Potency entry was “inactive”. Further, the result in test [4], in test [5] and in test [6] was inactive.
On to `COc1cccc2c1CCCC2CCCN1CCN(C2CCCCC2)CC1` (centres undefined), for which the Potency result in test [7] and in test [9] was “inactive” each time. In [8], the outcome was inactive. Moreover, the viability (% of control) in test [10] came out at 1.09%. Besides, the viability, percent of control in test [11] was determined as 28.8%. Moreover, the Potency was 23.5 µM (active) in test [18] and 29.6 µM (active) in [19].
With `CC(C)(C)c1ccc(C(O)CCCN2CCC(C(O)(c3ccccc3)c3ccccc3)CC2)cc1` (centres undefined), the Potency result in test [2] is “inactive”. Besides, the compound was classed as inactive in [3], in test [4] and in test [6].
`O=C1NC(=O)C(c2ccccc2)(c2ccccc2)N1`: the Potency entry in test [2] was “inactive”. Besides, the compound was called inactive in [3], in test [4], in test [5], in test [6] and in test [17]. In addition, in [14], the Potency is 34.4 µM (active) and inactive.
For `CCN(CC)C(=O)c1ccc(O)c(OC)c1`, the outcome in [3], in test [4], in [5] and in [6] was inactive.
As for `CN(C)C1CCN(C(=O)c2ccc(NC(=O)Nc3nc(N4CCOCC4)nc(N4CCOCC4)n3)cc2)CC1`, the Potency in test [7] was 0.0743 µM (active); in test [18], 6.62 µM (active). The result in [8] was inactive. In addition, the Potency entry in test [9] was “inactive”. Besides, the viability (% of control) in [10] is 2.35%. Besides, the viability, percent of control in test [11] was determined as 26.9%.
Turning to `OC[C@H]1O[C@@H](n2cnc3c2NC=NC[C@@H]3O)C[C@H]1O`, the Potency entry in [7], in test [9], in test [18] and in test [19] was “inactive” in each case. Besides, the result in test [8] was inactive. The viability (% of control) in test [10] came out at 95.3%. The viability, percent of control in test [11] came to 105%.
`CC1(C)CCC2=C(O1)c1ccccc1C(=O)C2=O`: the result in [3], in test [4], in [5] and in test [6] was inactive.
In the case of `CN(C)CCC(c1ccccc1)c1ccccn1` (centres undefined), the Potency result in test [2] is “inactive”. Besides, the compound was called inactive in test [3], in [5], in test [6] and in test [17]. Further, in test [14], the Potency is 37.6 µM (active). The values for the activation in [15] and in test [16] were 1.39% (inactive) and -0.458% (inactive), respectively.
Take `Cc1nc(N)sc1-c1ccnc(Nc2ccc(N3CCOCC3)cc2)n1`: in test [7], the Potency result is “inactive”. Moreover, the result in [8] was inactive. In addition, the Potency in test [9] is 2.66 µM (active). In [10], the viability (% of control) came to 4.33%. The viability, percent of control in test [11] was 24.4%.
With `CC(=O)Nc1ccc([C@H](C)C(=O)Nc2ncc(C(C)C)s2)cc1`, the Potency was 0.935 µM (active) in [7] and 0.335 µM (active) in test [9]. For the same compound, the result in test [8] was inactive. Also, the viability (% of control) in test [10] is -0.0002%. Also, the viability, percent of control in test [11] was 33.5%.
In the case of `CC(C)OC(=O)C(C)(C)Oc1ccc(C(=O)c2ccc(Cl)cc2)cc1`, the Potency result in [2] is “inactive”. In addition, the result in test [4], in [5] and in [6] was inactive. The activation in [16] is -1.6% (inactive).
As for `O=C1C(Cl)=C(NCCN2CCOCC2)C(=O)c2ncccc21`, the results for the Potency in [7] and in [9] were 2.35 µM (active) and 2.11 µM (active), respectively. Further, in test [8], the compound was classed as inactive. Besides, in test [10], the viability (% of control) was 3.41%. In test [11], the viability, percent of control was 2.09%. The Potency result in test [18] and in test [19] was “inactive” in each case.
